This is an account of results in PMC4552634, “A New Set of Chemical Starting Points with Plasmodium falciparum Transmission-Blocking Potential for Antimalarial Drug Discovery” (PLoS ONE, 2015).

Read-outs that look alike come from different tables or passages of the source. In all, about 13,000 compounds went through this assay and about 3,200 (25%) showed an effect of 50% or more. The list shows a part of the results.

This experiment concerns P. falciparum stage V gametocytes. The arrangement: BacTiter-Glo ATP luminescence viability of purified stage V gametocytes in 384-well plates, per cent inhibition versus DMSO. Particulars: 48 h, 5 µM, inhibitor.

Turning to `O=C(/C=C/c1ccc(Cl)c(Cl)c1)NC1CCC(CN2CCC(c3c[nH]c4cc(C(F)(F)F)ccc34)CC2)CC1` (centres unmarked) [TCMDC-139868], the “% Inhibition” value (% Inhibition) is reported as 4.839%.

In the case of `Cc1ccc2[nH]cc(C3CCN(CC4CCC(NC(=O)/C=C/c5ccc(Cl)c(Cl)c5)CC4)CC3)c2c1` (centres unmarked) [TCMDC-139630], the “% Inhibition” value (% Inhibition) is listed as -23.48%.

On to `COc1cc(OC)cc(-c2nc3c(C#N)c(OCCN(C)C)ccc3[nH]2)c1` [TCMDC-133764], for which the “% Inhibition” value was 10.97%.

Turning to `NC(=O)c1ccc2[nH]cc(C3CCN(CC4CCC(NC(=O)/C=C/c5ccc(Cl)c(Cl)c5)CC4)CC3)c2c1` (centres unmarked) [TCMDC-139886], under “% Inhibition”, the “% Inhibition” value is recorded as 70.38%.

For `COc1cc2nc(N3CCN(C(=O)c4cccc(I)c4)CC3)nc(N)c2cc1OC` [TCMDC-131895], the “% Inhibition” value worked out at 98.03%.

`Cc1cc(N(C)C2CCN(CC3CCCCC3)C2)nc(Nc2ccc(Br)cc2)n1` (stereo not drawn) [TCMDC-137023]: the “% Inhibition” value is -48.72%.

With `Cc1nc(-c2nc(N3CCC(O)CC3)ncc2-c2ccsc2)sc1C` [TCMDC-133149], the “% Inhibition” value is 35.11%.

`CC(=O)Nc1cccc(C(=O)Nc2cccc(-c3csc(-c4nc5ccccc5[nH]4)c3)c2)c1` [TCMDC-132398]: the “% Inhibition” value is -2.258%.

For the compound `CCOc1c(Cl)cc(Cl)cc1CNCCCNc1nc2ccccc2[nH]1` [TCMDC-140104], the “% Inhibition” value was 21.3%.

On to `O=C(/C=C/c1ccc(Cl)c(Cl)c1)NC1CCC(CN2CCC(c3c[nH]c4cc(C(F)(F)F)ccc34)CC2)CC1` (centres unmarked) [TCMDC-139869], for which, for the setting “% Inhibition”, the “% Inhibition” value came out at 50.13%.

Turning to `N[C@@H](COc1cccc2c(-c3ccncc3)c(-c3cccc(NC(=O)Nc4ccccc4)c3)nn12)c1ccccc1` [TCMDC-135512], the “% Inhibition” value is 8.625%.

As for `CCCCN1CCN(CC(O)CNC(=O)Nc2ccc(Cl)cc2)CC1` (centres unmarked) [TCMDC-134646], the “% Inhibition” value is reported as 4.082%.

Turning to `CC(C)n1ncc2c(C(=O)N3CCCc4ccccc43)cc(-c3ccccc3)nc21` [TCMDC-125456], the “% Inhibition” value turned out to be 70.11%.

Turning to `Cc1cccc2nc(-c3cccc(-c4ccc(NC(=O)Cc5ccc[n+]([O-])c5)cc4)c3)[nH]c12` [TCMDC-136993], the “% Inhibition” value was -15.96%.

As to `O=C(C=Cc1ccc(F)c(Br)c1)NC1CCC(CN2CCC(c3c[nH]c4ccccc34)CC2)CC1` (centres unmarked) [TCMDC-139908], the “% Inhibition” value (% Inhibition) is on record as 99.67%.

With `CC(C)CNCc1ccc(-c2cccc(CN(C(=O)CCC3CCCC3)C3CCN(Cc4ccccc4)CC3)c2)cc1` [TCMDC-140551], the “% Inhibition” value is given as 80.54%.

Turning to `O=C(/C=C/c1ccc([N+](=O)[O-])cc1)NC1CCC(CN2CCC(c3c[nH]c4ccccc34)CC2)CC1` (centres unmarked) [TCMDC-139950], the “% Inhibition” value (% Inhibition) turned out to be 23.65%.

Take `CN1CCN(CC(=O)Nc2cccc(-c3cccc(-c4nc5ccccc5[nH]4)c3)c2)CC1` [TCMDC-136972]: the “% Inhibition” value stood at 82.82%.

Consider `O=C(/C=C/c1ccc(Cl)c(Cl)c1)N1CCC(CN2CCC(c3c(-c4ccccc4)[nH]c4ccccc34)CC2)CC1` [TCMDC-140653], for which the “% Inhibition” value is on record as 54.21%.

Regarding `CCCCCC(C)NC[C@@H](O)[C@H](Cc1ccccc1)NC(=O)c1cc(NCC)cc(N2CCCCS2(=O)=O)c1` (some centres unmarked) [TCMDC-135293], the “% Inhibition” value is reported as 40.73%.

Consider `CC(C)(CN)c1nc(-c2ccc(Cl)c(O)c2)c(-c2ccnc(N)n2)[nH]1` [TCMDC-141019], for which the “% Inhibition” value is given as -19.39%.

Regarding `CC(C)c1nc2c(N)nc(N)nc2nc1N` [TCMDC-141986], the “% Inhibition” value was found to be 9.894%.

For the compound `Cc1cc(NC(=O)Nc2ccc(Oc3ccccc3)cc2)c2ccccc2n1` [TCMDC-134657], the “% Inhibition” value is -9.366%.

For the compound `Cc1cccc(-c2ccc(CNC3CCN(CC4Cn5c(=O)ccc6ccc(F)c4c65)CC3)cn2)c1` (stereo not drawn) [TCMDC-134413], the “% Inhibition” value is reported as -59.7%.

Turning to `Cc1cc(CN2CC[C@H](NC(=O)c3ccc(Cl)c(Cl)c3)C2)ccc1OC1CCN(C)C1` (some centres unmarked) [TCMDC-140281], the “% Inhibition” value is 32.63%.

Take `CCn1cc(C=C2Oc3c(ccc(O)c3CN3CCCCC3)C2=O)c2cc(OC)ccc21` [TCMDC-124887]: the “% Inhibition” value is listed as 12.33%.

For the compound `Cc1ccc2c(NN=Cc3cccc(Cl)c3)cc(C)nc2c1` [TCMDC-142064], the “% Inhibition” value is on record as 91.21%.

As for `O=C(C=Cc1ccc(F)c(Br)c1)NC1CCC(CN2CCC(c3c[nH]c4ccccc34)CC2)CC1` (centres unmarked) [TCMDC-139919], for the setting “% Inhibition”, the “% Inhibition” value is -60.64%.

For `Cc1c(C(=O)N2CCCC(C(F)(F)F)C2)sc2cccc(F)c12` (centres unmarked) [TCMDC-124598], the “% Inhibition” value is recorded as 6.461%.

In the case of `COc1ccc2nccc([C@@H](O)CN3CCC(NCc4cc5ccccc5[nH]4)CC3)c2c1` [TCMDC-140520], the “% Inhibition” value worked out at 22.46%.

In the case of `Cc1ccc2[nH]cc(C3CCN(CC4CCC(NC(=O)/C=C/c5ccc(Cl)c(Cl)c5)CC4)CC3)c2c1` (centres unmarked) [TCMDC-139629], under “% Inhibition”, the “% Inhibition” value stood at 74.07%.

In the case of `Nc1nc(N)c2c(ccc3c2ccn3C2C=CCCC2)n1` (centres unmarked) [TCMDC-137861], the “% Inhibition” value is 26.32%.

As to `CCOc1ccc2nc(N(CCCn3ccnc3)C(=O)C=Cc3cccs3)sc2c1` [TCMDC-124925], the “% Inhibition” value came to -19.53%.

In the case of `Fc1ccc2[nH]c(-c3cccc(-c4cccc(CNCCN5CCNCC5)c4)c3)nc2c1` [TCMDC-132860], the “% Inhibition” value is 97.72%.

Regarding `COc1ccc2cc(C(=O)NC3CCC(CCN4CCc5cc(C#N)ccc5C4)CC3)[nH]c2c1` (centres unmarked) [TCMDC-139193], the “% Inhibition” value was -26.16%.

On to `CC(=O)Nc1ccc2[nH]cc(C3CCN(CC4CCC(NC(=O)/C=C/c5ccc(Cl)c(Cl)c5)CC4)CC3)c2c1` (centres unmarked) [TCMDC-139852], for which the “% Inhibition” value (% Inhibition) is on record as 29.73%.

For `CC(=NN=C(N)N)c1ccc2c(c1)Cc1ccccc1-2` [TCMDC-137666], the “% Inhibition” value is 27.22%.

As to `O=S(=O)(NC1CCN(c2ccnc3cc(Cl)ccc23)C1)c1cccs1` (centres unmarked) [TCMDC-133398], the “% Inhibition” value is reported as 1.762%.

`O=C(/C=C/c1ccc(Cl)cc1)NC1CCC(CN2CCC(c3c[nH]c4ccccc34)CC2)CC1` (centres unmarked) [TCMDC-139701]: the “% Inhibition” value (% Inhibition) came to 108.5%.

For `N#Cc1c(Cl)cccc1Oc1ccc(S(=O)(=O)NC2CCC(CN3CCC(c4c[nH]c5ccccc45)CC3)CC2)cc1` (centres unmarked) [TCMDC-140167], where the note is “% Inhibition”, the “% Inhibition” value was 10.9%.

Take `Cc1n[nH]c2ccc(-c3ccc4nccc(N5CCC(N)CC5)c4c3)cc12` [TCMDC-134315]: the “% Inhibition” value amounted to 105.4%.

Regarding `CCNc1cc(C)nc(Nc2ccc(NS(=O)(=O)c3cc(OC)ccc3OC)cc2)n1` [TCMDC-124953], the “% Inhibition” value is recorded as -19.07%.

As for `NC(=O)c1ccc2[nH]cc(C3CCN(CC4CCC(NC(=O)/C=C/c5ccc(Cl)c(Cl)c5)CC4)CC3)c2c1` (centres unmarked) [TCMDC-139885], the “% Inhibition” value (% Inhibition) stood at 5.306%.

For the compound `CCN(CCCN1CCCCC1)c1cc(C)nc(Nc2cc(Cl)cc(Cl)c2)n1` [TCMDC-132455], the “% Inhibition” value was 8.984%.

For `O=C(/C=C/c1ccc([N+](=O)[O-])cc1)NC1CCC(CN2CCC(c3c[nH]c4ccccc34)CC2)CC1` (centres unmarked) [TCMDC-139934], for the setting “% Inhibition”, the “% Inhibition” value is given as 72.83%.

For `COc1ccc2ncc(F)c(CCN3CC[C@@H](CNCc4cc(C)c5c(c4)OCCO5)C3)c2n1` [TCMDC-136077], the “% Inhibition” value was 34.91%.

Turning to `CC(=O)Nc1ccc2[nH]cc(C3CCN(CC4CCC(NC(=O)/C=C/c5ccc(Cl)c(Cl)c5)CC4)CC3)c2c1` (centres unmarked) [TCMDC-139851], where the note is “% Inhibition”, the “% Inhibition” value was 9.174%.

With `Cc1ccc(NC(=O)c2ccc(CN3CCCN(Cc4cccc(O)c4)CC3)cc2)cc1` [TCMDC-136398], the “% Inhibition” value was -12.68%.

For `O=C(/C=C/c1ccc(Cl)c(Cl)c1)NCc1ccc(CN2CCC(c3c[nH]c4ccccc34)CC2)cc1` [TCMDC-139405], the “% Inhibition” value was -66.38%.

Take `O=C(/C=C/c1ccc(Cl)cc1)NC1CCC(CN2CCC(c3c[nH]c4ccccc34)CC2)CC1` (centres unmarked) [TCMDC-139716]: the “% Inhibition” value (% Inhibition) came out at 101.2%.

`O=C(/C=C/c1ccc(Cl)c(Cl)c1)NCCCCCN1[C@@H]2CC[C@H]1CC(c1c[nH]c3ccc(O)cc13)C2` (some centres unmarked) [TCMDC-139295]: the “% Inhibition” value (% Inhibition) stood at 11.46%.

Turning to `CCc1ccc(CN2CCC(CNC(=O)c3cc(-c4ccccc4Cl)cs3)C2)cc1` (stereo not drawn) [TCMDC-134433], the “% Inhibition” value is 74.35%.

On to `COc1ccc([N+](=O)[O-])cc1N(Cc1ccccc1-c1ccccc1)S(=O)(=O)c1ccc(C(F)(F)F)cc1[N+](=O)[O-]` [TCMDC-141596], for which the “% Inhibition” value was determined as 92.47%.

Turning to `CC1CCCN(S(=O)(=O)c2ccc(NC(=O)c3cc(-c4ccccc4O)n[nH]3)cc2)C1` (centres unmarked) [TCMDC-125194], the “% Inhibition” value is given as -32.46%.

Consider `Cc1cccc2nc(-c3ccc(-c4ccc(CN5CCCC(O)C5)cc4)cc3)[nH]c12.O=C(O)C(F)(F)F` (stereo not drawn) [TCMDC-133826], for which the “% Inhibition” value came out at 35.59%.

For `N#Cc1nc2ccc(OCCN(Cc3ccccc3C(F)(F)F)c3ccc(C#N)c(C(F)(F)F)c3)cc2s1` [TCMDC-132798], the “% Inhibition” value is 33.49%.

For the compound `CN(C)CCCOc1ccc(-c2nc(-c3ccc4c(c3)CCC4=NO)c(-c3ccncc3)[nH]2)cc1` [TCMDC-140742], the “% Inhibition” value is given as 7.087%.

With `CC(C)(C)c1cc(C(=O)N2CCN(c3nccnc3C#N)CC2)n(Cc2ccccc2)n1` [TCMDC-134141], the “% Inhibition” value was -3.89%.

Regarding `CN(C)CCCN(C)c1cccc2c1nc(-c1cccnc1)n2CCNCc1ccccc1` [TCMDC-133440], the “% Inhibition” value worked out at 88.37%.

Turning to `C[C@@H](COc1ccccc1)NCC(O)c1ccc([N+](=O)[O-])c(OCc2ccccc2)c1` (stereo partly drawn) [TCMDC-132032], the “% Inhibition” value is 7.287%.

For the compound `O=C(Cc1cccc(Cl)c1)Nc1ccc(N2CCC(NCc3ccc4ncccc4c3)CC2)cc1` [TCMDC-124660], the “% Inhibition” value is given as 24.81%.

As to `OC(COc1ccccc1-c1nc2ccccc2o1)CN1CCCN(CCc2ccccc2)CC1` (centres unmarked) [TCMDC-141430], the “% Inhibition” value is on record as 28.2%.

For orientation: % Inhibition means the relative decrease from the control value, in per cent.
